Measured values: PubChem BioAssay (EPA / NIEHS)
Records with an inconclusive call do not appear. Activity calls are given as the source filed them. Rule for the calls, unless noted: active = hit-call score of the fitted dose curve at least 0.9, where 1 is the maximum; inactive = score below 0.9.

Tests used:
[1] = target: Glucocorticoid receptor (Homo sapiens) (UniProt P04150); assay: ATG_GR_TRANS: Attagene TRANS-FACTORIAL HepG2 Assay for human Glucocorticoid Receptor (GR) (AID 2282978; active = hit-call score of the fitted dose curve at least 0.9, where 1 is the maximum;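 note: activators score as hits since higher reporter transcript over DMSO is fitted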); details: HepG2 Attagene TRANS GR reporter, mRNA transcription
Glucocorticoid receptor (Homo sapiens), sequence (P04150 whole entry, looked up, the tested form may be a part): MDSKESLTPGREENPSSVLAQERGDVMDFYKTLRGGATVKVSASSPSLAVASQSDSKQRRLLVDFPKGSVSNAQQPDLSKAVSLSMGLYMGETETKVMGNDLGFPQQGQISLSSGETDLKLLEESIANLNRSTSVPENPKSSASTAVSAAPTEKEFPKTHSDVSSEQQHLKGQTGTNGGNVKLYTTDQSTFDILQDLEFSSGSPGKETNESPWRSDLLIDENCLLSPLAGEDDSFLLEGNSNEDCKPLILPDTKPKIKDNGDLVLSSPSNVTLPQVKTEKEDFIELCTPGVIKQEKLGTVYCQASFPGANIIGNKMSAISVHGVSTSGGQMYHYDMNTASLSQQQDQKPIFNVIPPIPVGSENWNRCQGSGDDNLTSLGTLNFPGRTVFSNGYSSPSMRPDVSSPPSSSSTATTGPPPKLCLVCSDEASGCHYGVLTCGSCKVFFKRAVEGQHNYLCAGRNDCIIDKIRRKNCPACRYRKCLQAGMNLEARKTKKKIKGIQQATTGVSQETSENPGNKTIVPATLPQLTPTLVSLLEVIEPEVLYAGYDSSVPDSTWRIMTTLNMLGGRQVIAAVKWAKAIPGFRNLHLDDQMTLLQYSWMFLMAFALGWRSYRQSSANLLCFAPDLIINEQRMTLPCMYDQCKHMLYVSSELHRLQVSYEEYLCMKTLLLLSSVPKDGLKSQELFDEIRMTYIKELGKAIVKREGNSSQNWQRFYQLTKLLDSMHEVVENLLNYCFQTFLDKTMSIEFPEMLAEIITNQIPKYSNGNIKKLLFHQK
Method in brief: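 Transiently transfected HepG2 cells express chimeric NR-GAL4 proteins acting on GAL4-UAS reporter units. Compounds are applied for 24 h. mRNA induction over DMSO is measured by capillary electrophoresis.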

[2] = target: Bile acid receptor (Homo sapiens) (UniProt Q96RI1); assay: ATG_FXR_TRANS: Attagene TRANS-FACTORIAL HepG2 Assay for Farnesoid X Receptor (FXR) (AID 2282979; active = hit-call score of the fitted dose curve at least 0.9, where 1 is the maximum;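 note: hits raise reporter mRNA above DMSO so AC50 marks FXR activation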); details: HepG2 Attagene TRANS FXR-GAL4 reporter transcription
Bile acid receptor (Homo sapiens), sequence (Q96RI1 whole entry, looked up, the tested form may be a part): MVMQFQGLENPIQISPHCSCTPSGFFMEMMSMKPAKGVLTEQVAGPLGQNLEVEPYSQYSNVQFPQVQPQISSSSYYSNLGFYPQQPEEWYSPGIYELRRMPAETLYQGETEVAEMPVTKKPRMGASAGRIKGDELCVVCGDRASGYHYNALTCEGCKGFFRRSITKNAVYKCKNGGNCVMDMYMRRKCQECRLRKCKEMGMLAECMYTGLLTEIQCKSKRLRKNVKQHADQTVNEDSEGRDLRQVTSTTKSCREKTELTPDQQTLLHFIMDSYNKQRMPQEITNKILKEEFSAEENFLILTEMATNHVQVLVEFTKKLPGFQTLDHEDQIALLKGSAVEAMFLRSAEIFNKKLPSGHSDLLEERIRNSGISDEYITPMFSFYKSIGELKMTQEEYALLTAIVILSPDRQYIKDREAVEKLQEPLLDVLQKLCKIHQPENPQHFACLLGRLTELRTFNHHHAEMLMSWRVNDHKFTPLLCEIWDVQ
Method in brief: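 After 24 h chemical treatment of transfected HepG2 cells, GAL4-UAS reporter transcripts driven by an exogenous FXR-GAL4 fusion were measured by RT-PCR and capillary electrophoresis. Increases over DMSO were fitted.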

[3] = target: Oxysterols receptor LXR-alpha (Homo sapiens) (UniProt Q13133); assay: ATG_LXRa_TRANS: Attagene TRANS-FACTORIAL HepG2 Assay for human Liver X Receptor alpha (LXRa) (AID 2282980; active = hit-call score of the fitted dose curve at least 0.9, where 1 is the maximum); details: HepG2 Attagene TRANS reporter, LXRa transactivation
Oxysterols receptor LXR-alpha (Homo sapiens), sequence (Q13133 whole entry, looked up, the tested form may be a part): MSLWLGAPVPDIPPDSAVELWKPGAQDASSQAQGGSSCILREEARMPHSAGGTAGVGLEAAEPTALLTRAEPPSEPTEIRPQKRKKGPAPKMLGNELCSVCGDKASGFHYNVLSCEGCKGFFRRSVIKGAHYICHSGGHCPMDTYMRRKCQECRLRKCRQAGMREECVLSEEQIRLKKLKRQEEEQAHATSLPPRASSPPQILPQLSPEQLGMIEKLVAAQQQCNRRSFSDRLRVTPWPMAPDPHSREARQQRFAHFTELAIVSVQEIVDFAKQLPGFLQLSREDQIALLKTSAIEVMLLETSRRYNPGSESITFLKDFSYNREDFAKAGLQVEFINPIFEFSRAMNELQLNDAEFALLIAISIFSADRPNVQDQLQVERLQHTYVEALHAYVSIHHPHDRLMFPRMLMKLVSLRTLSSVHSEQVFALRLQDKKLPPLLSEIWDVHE
Method in brief: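 In this multiplexed TRANS system, compounds act on HepG2 cells carrying GAL4-UAS reporter units and a receptor-GAL4 fusion for 24 h. Induced reporter RNA is amplified, fluorescently labelled and sized by capillary electrophoresis, with DMSO as baseline.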

[4] = target: Oxysterols receptor LXR-beta (Homo sapiens) (UniProt P55055); assay: ATG_LXRb_TRANS: Attagene TRANS-FACTORIAL HepG2 Assay for human Liver X Receptor beta (LXRb) (AID 2282981; active = hit-call score of the fitted dose curve at least 0.9, where 1 is the maximum); details: HepG2 Attagene TRANS GAL4-LXRb reporter, mRNA
Oxysterols receptor LXR-beta (Homo sapiens), sequence (P55055 whole entry, looked up, the tested form may be a part): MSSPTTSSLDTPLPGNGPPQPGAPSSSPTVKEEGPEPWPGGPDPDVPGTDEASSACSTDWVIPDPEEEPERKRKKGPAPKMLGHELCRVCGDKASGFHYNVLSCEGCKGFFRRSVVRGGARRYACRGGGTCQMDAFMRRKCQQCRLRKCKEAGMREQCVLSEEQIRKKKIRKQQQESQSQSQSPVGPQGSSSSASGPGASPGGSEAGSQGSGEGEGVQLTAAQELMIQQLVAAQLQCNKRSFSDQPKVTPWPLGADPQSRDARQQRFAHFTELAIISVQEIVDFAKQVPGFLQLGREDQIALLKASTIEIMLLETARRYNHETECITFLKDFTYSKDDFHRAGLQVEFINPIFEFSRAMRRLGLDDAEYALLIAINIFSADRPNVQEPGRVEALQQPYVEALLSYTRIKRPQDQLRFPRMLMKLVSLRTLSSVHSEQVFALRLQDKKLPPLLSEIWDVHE
Method in brief: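 Transient transfection HepG2 (multiplexed RTUs, GAL4-UAS); NR-Gal4 chimera; 24 h exposure; RNA → RT-PCR → 6-FAM primer extension → HpaI → CE; increase vs DMSO.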

[5] = target: Hepatocyte nuclear factor 4-alpha (Homo sapiens) (UniProt P41235); assay: ATG_HNF4a_TRANS: Attagene TRANS-FACTORIAL HepG2 Assay for human Hepatocyte Nuclear Factor 4 alpha (HNF4a) (AID 2282982; active = hit-call score of the fitted dose curve at least 0.9, where 1 is the maximum); details: HepG2 HNF4a transactivation reporter, mRNA readout
Method in brief: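 Readout is fluorescent reporter-transcript fragments resolved by capillary electrophoresis after RT-PCR from HepG2 cells dosed for 24 h. Cells carried transfected GAL4-UAS reporter constructs measuring exogenous NR-GAL4 chimera activity; DMSO served as baseline.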

[6] = ATG_M_06_TRANS: Attagene TRANS-FACTORIAL HepG2 Assay for M06 Transcription Factor (Internal Marker) (AID 2282983; active = hit-call score of the fitted dose curve at least 0.9, where 1 is the maximum;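 note: reporter transcript level by RT-PCR then capillary electrophoresis fluorescence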); details: HepG2 Attagene TRANS M06 internal marker reporter
Method in brief: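 Internal-marker background readout from a multiplexed TRANS reporter system in HepG2; 24 h dosing; mRNA induction quantified by RT-PCR plus capillary electrophoresis fluorescence; DMSO as negative control and baseline.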

[7] = ATG_M_32_TRANS: Attagene TRANS-FACTORIAL HepG2 Assay for M32 Transcription Factor (Internal Marker) (AID 2282984; active = hit-call score of the fitted dose curve at least 0.9, where 1 is the maximum;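 note: transcript level of a background control reporter unit measured by RT-PCR and capillary electrophoresis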); details: HepG2 Attagene TRANS M32 internal marker reporter
Method in brief: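 Measures reporter mRNA induction in human HepG2 liver cells after 24 h chemical treatment. Transcripts from transiently transfected GAL4-UAS reporter units are amplified, fluorescently labelled and sized by capillary electrophoresis; gain of signal relative to DMSO.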

[8] = target: Transcriptional activator Myb (Homo sapiens) (UniProt P10242); assay: ATG_Myb_CIS: Attagene CIS-FACTORIAL HepG2 Assay for human Myeloblastosis (Myb) Proto-Oncogene Transcription Factor (AID 2282986); details: HepG2 Attagene CIS-FACTORIAL Myb reporter transcription; actives raise or lower the signal
Transcriptional activator Myb (Homo sapiens), sequence (P10242 whole entry, looked up): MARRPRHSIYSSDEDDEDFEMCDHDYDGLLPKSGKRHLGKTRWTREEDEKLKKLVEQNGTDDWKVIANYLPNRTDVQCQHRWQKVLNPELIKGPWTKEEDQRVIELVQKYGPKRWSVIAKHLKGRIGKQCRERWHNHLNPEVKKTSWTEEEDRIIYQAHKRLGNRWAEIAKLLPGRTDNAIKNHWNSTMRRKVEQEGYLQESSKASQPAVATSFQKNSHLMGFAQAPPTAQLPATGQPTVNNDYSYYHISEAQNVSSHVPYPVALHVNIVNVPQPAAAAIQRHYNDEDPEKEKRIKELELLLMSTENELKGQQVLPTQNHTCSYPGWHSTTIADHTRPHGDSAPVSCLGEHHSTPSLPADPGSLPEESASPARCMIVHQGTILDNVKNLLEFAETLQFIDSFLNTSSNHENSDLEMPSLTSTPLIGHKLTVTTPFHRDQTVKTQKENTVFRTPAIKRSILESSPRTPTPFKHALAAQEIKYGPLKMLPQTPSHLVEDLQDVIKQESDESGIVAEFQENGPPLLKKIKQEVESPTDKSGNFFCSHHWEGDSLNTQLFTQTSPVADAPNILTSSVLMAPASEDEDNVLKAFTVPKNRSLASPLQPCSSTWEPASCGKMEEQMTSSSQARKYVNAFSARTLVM
Method in brief: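 Using HepG2 liver cells bearing transiently transfected cis-promoter reporter constructs, the assay measures induction or loss of reporter mRNA after 24 hours of dosing. Detection used fluorescently labeled RT-PCR products separated by capillary electrophoresis.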

[9] = target: Nuclear respiratory factor 1 (Homo sapiens) (UniProt Q16656); assay: ATG_NRF1_CIS: Attagene CIS-FACTORIAL HepG2 Assay for human Nuclear Respiratory Factor 1 (NRF1) Orphan Gene (AID 2282987); details: HepG2 NRF1 cis-element reporter, Attagene multiplex; actives raise or lower the signal
Nuclear respiratory factor 1 (Homo sapiens), sequence (Q16656 whole entry, looked up): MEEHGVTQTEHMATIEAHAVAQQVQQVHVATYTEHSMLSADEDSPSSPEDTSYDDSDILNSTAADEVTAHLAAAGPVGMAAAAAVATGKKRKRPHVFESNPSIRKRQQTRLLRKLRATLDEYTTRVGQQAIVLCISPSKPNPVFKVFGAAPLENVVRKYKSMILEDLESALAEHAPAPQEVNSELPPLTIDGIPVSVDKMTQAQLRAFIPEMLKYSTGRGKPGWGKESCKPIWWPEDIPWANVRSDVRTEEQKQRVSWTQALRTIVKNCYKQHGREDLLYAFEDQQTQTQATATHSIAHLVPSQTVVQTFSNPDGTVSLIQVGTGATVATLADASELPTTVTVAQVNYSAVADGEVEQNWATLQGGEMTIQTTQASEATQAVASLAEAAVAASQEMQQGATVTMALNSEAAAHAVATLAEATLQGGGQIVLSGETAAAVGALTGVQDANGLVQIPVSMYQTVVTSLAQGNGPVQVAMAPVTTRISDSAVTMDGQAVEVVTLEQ
Method in brief: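 Reporter mRNA induction or loss in HepG2 cells after 24 h dosing; cis-regulated reporter constructs report endogenous transcription-factor activity. Quantified by RT-PCR/capillary electrophoresis fluorescence, DMSO-referenced.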

[10] = ATG_NFI_CIS: Attagene CIS-FACTORIAL HepG2 Assay for human Nuclear Factor I (NFI) (AID 2282989); details: HepG2 cis-regulatory reporter, NFI response element transcription; actives raise or lower the signal
Method in brief: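 Transfected HepG2 liver cells, exposed 24 h, supplied total RNA for oligo(dT) reverse transcription and reporter-specific PCR. Labelled, HpaI-cut fragments were sized by capillary electrophoresis; DMSO set the baseline for bidirectional fitting.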

[11] = target: Myc proto-oncogene protein (Homo sapiens) (UniProt P01106); assay: ATG_Myc_CIS: Attagene CIS-FACTORIAL HepG2 Assay for human Myelocytomatosis (Myc) Proto-Oncogene Transcription Factor (AID 2282990); details: HepG2, Attagene cis-reporter transcription factor activity; actives raise or lower the signal
Myc proto-oncogene protein (Homo sapiens), sequence (P01106 whole entry, looked up): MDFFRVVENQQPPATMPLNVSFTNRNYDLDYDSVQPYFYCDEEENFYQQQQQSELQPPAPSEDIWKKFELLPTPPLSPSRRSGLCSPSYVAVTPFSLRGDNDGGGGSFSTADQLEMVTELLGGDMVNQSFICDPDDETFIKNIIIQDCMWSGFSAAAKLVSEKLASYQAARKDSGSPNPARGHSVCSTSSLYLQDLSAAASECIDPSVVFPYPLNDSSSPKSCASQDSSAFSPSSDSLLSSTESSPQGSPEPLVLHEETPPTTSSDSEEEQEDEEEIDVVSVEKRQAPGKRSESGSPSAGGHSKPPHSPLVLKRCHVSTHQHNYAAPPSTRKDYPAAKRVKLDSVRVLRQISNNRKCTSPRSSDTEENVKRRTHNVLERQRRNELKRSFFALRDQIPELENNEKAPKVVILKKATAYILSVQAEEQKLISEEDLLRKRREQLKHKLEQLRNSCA
Method in brief: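 Cells of the HepG2 human liver line bear multiple cis-driven reporter transcription units. Reporter mRNA after 24 h exposure is reverse-transcribed, amplified, labelled and resolved by capillary electrophoresis, with gain- or loss-of-signal fitting relative to DMSO.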

[12] = ATG_NF_kB_CIS: Attagene CIS-FACTORIAL HepG2 Assay for human Nuclear Factor Kappa B (NF-kB) (AID 2282991); details: HepG2 Attagene cis-factorial NF-kB reporter mRNA; actives raise or lower the signal
Method in brief: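 DMSO served as negative control and baseline for bidirectional curve fitting. Transiently transfected HepG2 cells were dosed for 24 h, then reporter transcripts were measured by RT-PCR with capillary electrophoresis detection.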

[13] = ATG_Oct_MLP_CIS: Attagene CIS-FACTORIAL HepG2 Assay for human Octamer-Binding Transcription Factor (Oct) (AID 2282993); details: HepG2 Attagene cis-factorial Oct reporter, mRNA; actives raise or lower the signal
Method in brief: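 Using HepG2 cells bearing transfected cis-reporter constructs, mRNA induction was read after 24 h by fluorescent RT-PCR and capillary electrophoresis, with DMSO defining baseline for gain- or loss-of-signal fits.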

[14] = target: Cellular tumor antigen p53 (Homo sapiens) (UniProt P04637); assay: ATG_p53_CIS: Attagene CIS-FACTORIAL HepG2 Assay for human p53 Transcription Factor (AID 2282994); details: HepG2 p53 cis-element reporter, Attagene mRNA; actives raise or lower the signal
Cellular tumor antigen p53 (Homo sapiens), sequence (P04637 whole entry, looked up): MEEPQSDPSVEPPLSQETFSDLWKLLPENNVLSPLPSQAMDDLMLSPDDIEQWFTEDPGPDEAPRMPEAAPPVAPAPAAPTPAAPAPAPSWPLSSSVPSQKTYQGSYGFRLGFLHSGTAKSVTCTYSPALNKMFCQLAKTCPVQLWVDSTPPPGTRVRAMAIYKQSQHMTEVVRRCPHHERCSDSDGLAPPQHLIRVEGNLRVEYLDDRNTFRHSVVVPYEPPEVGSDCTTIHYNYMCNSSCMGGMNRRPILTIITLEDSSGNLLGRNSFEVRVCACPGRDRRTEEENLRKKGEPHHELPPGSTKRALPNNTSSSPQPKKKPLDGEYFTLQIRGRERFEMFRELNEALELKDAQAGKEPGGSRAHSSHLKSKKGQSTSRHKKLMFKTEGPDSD
Method in brief: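 Using HepG2 hepatoma cells carrying cis-acting multiplexed reporters, mRNA induction is detected after a 24 h exposure. Gain- and loss-of-signal responses are fitted relative to DMSO-treated cells.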

[15] = BSK_3C_TissueFactor: BioMAP Diversity Plus: 3C Assay for Tissue Factor Biomarker Activity (AID 2282997); details: BioMAP 3C HUVEC, tissue factor biomarker readout; actives raise or lower the signal
Method in brief: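 Endothelial monolayers (human umbilical vein, primary) are dosed, incubated 24 h, and assayed for Tissue Factor by ELISA; DMSO serves as negative control for bidirectional fitting.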

[16] = BSK_3C_uPAR: BioMAP Diversity Plus: 3C Assay for Urokinase-type plasminogen activator receptor (uPAR) Biomarker Activity (AID 2282998); details: BioMAP 3C HUVEC, uPAR biomarker ELISA; actives raise or lower the signal
Method in brief: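 In this endothelial cell-based assay, human umbilical vein primary cells were treated with chemicals and harvested at 24 h. uPAR was quantified using ELISA, with gains or losses fitted relative to DMSO controls.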

[17] = BSK_3C_VCAM1: BioMAP Diversity Plus: 3C Assay for Vascular cell adhesion molecule 1 (VCAM1) Biomarker Activity (AID 2282999); details: BioMAP 3C HUVEC, VCAM1 ELISA, cytokine-stimulated; actives raise or lower the signal
Method in brief: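 Endothelial cells from human umbilical vein are treated with test chemical. At 24 h, VCAM-1 is measured by ELISA, and responses in either direction are fitted relative to DMSO.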

[18] = target: Estrogen-related receptor gamma (Homo sapiens) (UniProt P62508); assay: ATG_ERRg_TRANS: Attagene TRANS-FACTORIAL HepG2 Assay for human Estrogen-Related Receptor gamma (ERRg) (AID 2282977; active = hit-call score of the fitted dose curve at least 0.9, where 1 is the maximum;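 note: hits increase reporter signal over DMSO so potencies reflect activators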); details: HepG2 Attagene TRANS reporter, ERRg transactivation
Method in brief: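 HepG2 cells transiently transfected with multiplexed GAL4-UAS reporter units driven by chimeric NR-Gal4 proteins; 24 h exposure. Reporter mRNA quantified by RT-PCR, fluorescent labelling, HpaI digestion and capillary electrophoresis; gain of signal vs DMSO.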

[19] = ATG_NRF2_ARE_CIS: Attagene CIS-FACTORIAL HepG2 Assay for human Nuclear Factor Erythroid 2 Related Factor 2 (NFR2) response to Antioxidant Response Elements (ARE) (AID 2282992); details: HepG2 Attagene ARE/NRF2 reporter, transcription factor activity; actives raise or lower the signal;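 for AC50: reporter mRNA level measured by RT-PCR and capillary electrophoresis fluorescence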
Method in brief: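 Cis-factorial assay: transfected HepG2 reporter library, 24 h dosing, mRNA readout via RT-PCR/CE; DMSO-referenced bidirectional analysis.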

[20] = target: Nuclear receptor subfamily 4 group A member 2 (Homo sapiens) (UniProt P43354); assay: ATG_NURR1_TRANS: Attagene TRANS-FACTORIAL HepG2 Assay for human Nuclear Receptor Related Protein 1 (NURR1) (AID 2282985; active = hit-call score of the fitted dose curve at least 0.9, where 1 is the maximum); details: HepG2 Attagene TRANS reporter, mRNA readout
Nuclear receptor subfamily 4 group A member 2 (Homo sapiens), sequence (P43354 whole entry, looked up, the tested form may be a part): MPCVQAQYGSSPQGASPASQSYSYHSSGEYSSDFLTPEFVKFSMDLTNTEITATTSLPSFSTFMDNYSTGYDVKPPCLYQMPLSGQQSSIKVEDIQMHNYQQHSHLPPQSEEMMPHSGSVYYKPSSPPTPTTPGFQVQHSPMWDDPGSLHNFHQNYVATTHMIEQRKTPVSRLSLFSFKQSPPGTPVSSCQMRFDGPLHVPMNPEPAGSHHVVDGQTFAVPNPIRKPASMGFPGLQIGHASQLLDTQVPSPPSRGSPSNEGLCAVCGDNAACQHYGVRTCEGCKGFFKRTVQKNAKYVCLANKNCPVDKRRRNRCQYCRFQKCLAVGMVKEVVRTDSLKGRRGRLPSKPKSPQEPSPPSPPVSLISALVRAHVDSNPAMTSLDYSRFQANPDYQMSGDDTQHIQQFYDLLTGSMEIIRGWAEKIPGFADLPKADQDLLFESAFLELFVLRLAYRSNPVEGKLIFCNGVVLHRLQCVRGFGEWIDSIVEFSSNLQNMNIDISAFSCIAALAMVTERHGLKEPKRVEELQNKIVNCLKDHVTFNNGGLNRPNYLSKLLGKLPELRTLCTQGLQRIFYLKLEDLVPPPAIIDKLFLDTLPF
Method in brief: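 Transient transfection of HepG2, human liver cells, with multiple GAL4-UAS reporter transcription units. Cells dosed 24 h, RNA isolated, reverse-transcribed, PCR-amplified, FAM-labelled, HpaI-digested, sized by capillary electrophoresis. DMSO served as negative control.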

Measured: AC50

CCOP(=S)(OCC)SCS(=O)(=O)CC
not listed: [18] | [19] | [20]
inactive: all other assays above

O=c1ssc(Cl)c1Cl
active: [9] 33.4 µM | [11] 33.4 µM | [12] 45 µM | [19] 1.08 µM | [13] 51.6 µM | [15] 5.68 µM | [16] 6.09 µM | [17] 5.62 µM
not listed: [1] | [2] | [20]
inactive: all other assays above

CCOC(=O)c1ccccc1C(=O)OCC
not listed: [1] | [2] | [3] | [7] | [16]
inactive: all other assays above

CC(Cc1ccc(OCC(=O)O)cc1)NCC(O)c1csc(C(F)(F)F)n1 (stereo not given)
inactive: [18] | [4] | [20] | [8] | [9] | [10] | [11] | [13] | [14] | [15] | [17]

OCC(F)(F)OC(F)(F)C(F)(F)OC(F)(F)C(F)(F)OC(F)(F)CO
active: [14] 29.8 µM
not listed: [7] | [18] | [19]
inactive: all other assays above

O=C(O)C(F)(OC(F)(F)C(F)(F)C(F)(F)F)C(F)(F)F (stereo not given)
not listed: [1]
inactive: all other assays above

c1ccc2c(c1)sc1ccccc12
not listed: [5] | [12] | [16] | [18] | [20]
inactive: all other assays above

CC(O)C(F)(F)C(F)(F)F (stereo not given)
not listed: [16]
inactive: all other assays above
